Screening results: PubChem BioAssay, The Scripps Research Institute Molecular Screening Center
LYPLA2 inh: LYPLA2 (human) inhibition in PME1 counter-screen | O95372 | recombinant LYPLA2, FP-Rh probe fluorescence polarization | inhibition, % at 5.9 µM | actives 0.38% (n = 320,000) | AID 2177;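 active means inhibition above the screen-wide mean plus 3 SD, limit set per campaign, cut at about 26% in these data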;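 further: 0% = LYPLA2 with DMSO and 100% = wells lacking LYPLA2 enzyme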
Fam108B counter: blocks mouse Fam108B hydrolase in RBBP9 counter-screen | recombinant Fam108B, FP-Rh probe fluorescence polarization | inhibition, % at 9.51 µM | actives 0.33% (n = 300,000);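 active means inhibition above the screen mean inhibition plus 3 SD, computed separately per campaign, cut at about 18% in these data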;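 further: inhibitors lower polarization as less probe binds the enzyme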
PREPL inhibitor: human PREPL enzyme inhibition | Q4J6C6 | recombinant PREPL, fluorescence polarization activity-based probe | inhibition, % at 5.96 µM | actives 0.68% (n = 320,000) | AID 2751; in the data active means inhibition above about 43%;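 further: 0% = enzyme with DMSO and 100% = wells lacking enzyme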
PME-1 inh: blocks human protein phosphatase methylesterase 1; Q9Y570; recombinant PME-1, FP-Rh probe fluorescence polarization; inhibition, % at 5.9 µM; actives 0.53% (n = 320,000);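 active means inhibition above the campaign mean of all compounds plus 3 SD, cut at about 26% in these data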;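 further: competitive labeling of PME-1 active site by serine hydrolase directed probe; 0% = PME-1 with DMSO and 100% = wells lacking PME-1 enzyme; inhibitors block probe labeling so polarization falls and inhibition rises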
LYPLA1 inh: blocks human lysophospholipase 1, a PME1 counter-screen; O75608; recombinant LYPLA1, FP-Rh probe fluorescence polarization; inhibition, % at 5.9 µM; actives 0.16% (n = 320,000);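 active means inhibition above the mean of all tested compounds plus 3 SD, set per campaign, cut at about 14% in these data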;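 further: inhibitors block serine hydrolase probe labeling of LYPLA1 so polarization falls; 0% = enzyme with DMSO and 100% = wells lacking LYPLA1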
Target sequence (O75608 whole entry, looked up): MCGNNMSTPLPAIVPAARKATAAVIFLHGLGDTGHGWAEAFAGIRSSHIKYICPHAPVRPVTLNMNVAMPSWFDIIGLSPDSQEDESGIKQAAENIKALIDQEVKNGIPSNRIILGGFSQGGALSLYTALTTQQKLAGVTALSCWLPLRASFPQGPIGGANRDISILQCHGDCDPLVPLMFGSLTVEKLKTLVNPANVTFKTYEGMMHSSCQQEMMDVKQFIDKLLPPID
GSTO1 inh: blocks human GSTO1 in RBBP9 counter-screen; P78417; inhibition, % at 5.96 µM; actives 1.1% (n = 300,000); recombinant GSTO1, activity-based probe fluorescence polarization;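 active means inhibition above the campaign mean inhibition plus 3 SD, cut at about 35% in these data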;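 further: 0% = GSTO1-1 with DMSO and 100% = wells lacking GSTO1-1 enzyme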
Target sequence (P78417 whole entry, looked up): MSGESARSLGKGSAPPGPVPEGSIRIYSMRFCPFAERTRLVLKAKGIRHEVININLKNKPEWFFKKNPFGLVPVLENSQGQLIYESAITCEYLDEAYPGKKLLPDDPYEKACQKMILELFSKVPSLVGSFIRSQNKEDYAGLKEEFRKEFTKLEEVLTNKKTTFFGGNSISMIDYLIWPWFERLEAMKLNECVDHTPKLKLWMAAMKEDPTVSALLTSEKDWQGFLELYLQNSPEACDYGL
Fam108b inh conf: Fam108b (mouse) hydrolase inhibition, confirmation assay. shares compounds with Fam108B counter. recombinant Fam108b, FP-Rh probe fluorescence polarization. inhibition, % at 9.51 µM. actives 44% (n = 930);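 active means inhibition above a limit from the primary screen, the mean over all compounds plus 3 SD, cut at about 19% in these data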;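 further: 0% = median of active Fam108b wells and 100% = catalytically dead S170A mutant; inhibitors free the probe so polarization falls as inhibition rises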
Fam108b inh: mouse ABHD17B inhibition; shares compounds with Fam108B counter; recombinant Fam108b, gel-based ABPP, fluorophosphonate probe; inhibition, % at 20 µM; actives 44% (n = 260); in the data active means inhibition above about 40%
GSTO1 confirm: GSTO1 (human) inhibition, confirmation; shares compounds with GSTO1 inh; recombinant GSTO1, probe fluorescence polarization; inhibition, % at 5.96 µM; actives 54% (n = 2,400);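 active means inhibition above the primary screen's cutoff, its mean inhibition plus 3 SD, cut at about 35% in these data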;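 further: loss of polarization as inhibitors block binding of rhodamine sulfonate ester activity probe; 0% = GSTO1 with DMSO and 100% = wells lacking GSTO1 enzyme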
Numbers without * were called inactive; . = no result given. Sampled rows, rich in hits. Any-hit rate of the full collection: about 2%.

SMILES	LYPLA2 inh	Fam108B counter	PREPL inhibitor	PME-1 inh	LYPLA1 inh	GSTO1 inh	Fam108b inh conf	GSTO1 confirm	others
O=C(NNS(=O)(=O)c1ccccc1F)c1sccc1-n1cccc1	1	-2	-5	-6	-1	0	.	.
COC(=O)[C@@]12CCCCN1[C@H](c1ccc(-c3cccc(Cl)c3)cc1)[C@@H]1C(=O)N(C)C(=O)[C@@H]12	.	.	31	.	.	.	.	.
O=C(O/N=C\c1ccc(N2CCCCC2)c([N+](=O)[O-])c1)c1cccc(Cl)c1	15	3	16	2	4	2	.	.
O=C(O)CCCN1C(=O)/C(=C/C=C/c2ccco2)SC1=S	-14	50*	12	-39	-9	42*	11	37*
Cn1c2ccccc2c2cc(/C=N/NC(=O)c3cc(O)ccc3O)ccc21	3	46*	31	50*	-7	82*	40*	40*
O=C1c2ccccc2C(=O)c2c1cccc2-n1nnc2ccccc21	5	-1	21	1	3	-3	.	.
COc1ccc(NC(=O)Nc2ccc3c(c2)CCC3)cc1	2	-1	6	3	0	9	.	.
C/C(=N\NC(=O)c1cc(O)cc(O)c1)c1ccc(NC(=O)Cc2ccccc2)cc1	4	27*	12	2	-8	38*	10	47*
CCOC(=O)c1ccccc1NC(=O)Cc1c(C(=O)O)n(C)c2ccccc12	-3	-3	8	6	-1	-5	.	.
N#Cc1c(NC(=O)c2ccc(Br)o2)n(-c2ccccc2)c2nc3ccccc3nc12	1	33*	5	17	0	74*	34*	85*	Fam108b inh=0
O=C(CCl)Nc1nc(-c2ccco2)c(-c2ccco2)s1	-1	19*	14	-7	-4	88*	7	88*
Cc1ccc(-n2c(O)c(/C=N/Nc3ccc(S(=O)(=O)N4CCOCC4)cc3[N+](=O)[O-])c3ccccc3c2=O)c(C)c1	22	32*	28	34*	9	38*	45*	62*	Fam108b inh=45*
COc1ccc(S(=O)(=O)/N=C2\C=C(Nc3ccc(O)cc3)C(=O)c3ccccc32)cc1	-8	28*	25	36*	-10	94*	37*	89*	Fam108b inh=65*
Oc1ccc(/C=N/Nc2ccc(Cl)nn2)c(O)c1O	1	23*	27	-3	-5	71*	-8	15
O=C(Nc1c(Cl)cccc1Cl)C1CCN(C(=O)c2cccs2)CC1	0	-2	-10	3	3	-2	.	.
Cc1ccccc1NC1=C/C(=N\S(=O)(=O)c2ccc(C(=O)O)cc2)c2ccccc2C1=O	32*	54*	29	36*	7	90*	89*	93*	Fam108b inh=30
CC(=O)Nc1ccc(S(=O)(=O)N2CCN(Cc3csc(C)n3)CC2)cc1	7	1	4	5	2	4	.	.
N/C(=N\OC(=O)CC1CCCCC1)c1ccc(Cl)cc1	-3	0	-2	3	0	-1	.	.
O=C(c1ccc(N2CCCC2=O)cc1)N1CCN(c2ccccc2Cl)CC1	10	.	9	2	0	.	.	.
Cc1ccccc1NC1=C/C(=N\S(=O)(=O)c2cccs2)c2ccccc2C1=O	19	41*	33	30*	5	92*	60*	88*	Fam108b inh=60*
O=[N+]([O-])c1ccccc1S(=O)(=O)N/C(=N/S(=O)(=O)c1ccccc1)c1ccccc1	.	.	5	.	.	.	.	.
CCCCC1CCC(C(=O)N(C)CC(=O)Nc2cccc(OC)c2)CC1 (centres undefined)	0	.	3	-2	-2	.	.	.
CSCc1c(C(=O)NCCc2ccccn2)oc2ccccc12	-10	-1	-6	5	1	-2	.	.
CCN(CC)S(=O)(=O)c1ccc(Cl)c(C(=O)Nc2cc(C)nn2-c2ccccc2C(F)(F)F)c1	-1	-3	9	4	-3	7	.	.
CCc1nc(NC(=O)c2sc(C)nc2C)sc1C(=O)OC	8	5	9	-1	6	-4	.	.
SMILES	LYPLA2 inh	Fam108B counter	PREPL inhibitor	PME-1 inh	LYPLA1 inh	GSTO1 inh	Fam108b inh conf	GSTO1 confirm	others
O=C1C(Nc2cccc(O)c2)=C(N2CCCCC2)C(=O)c2ccccc21	8	20*	27	13	6	79*	21*	63*
CN(C)S(=O)(=O)c1cccc(NC(=O)c2c[nH]c3ccccc23)c1	-34	126*	20	-15	-15	-8	-18	.
CCC(=O)N1CCc2cc(S(=O)(=O)NCCC(=O)N3CCN(c4cccc(C)c4)C(C)C3)ccc21 (centres undefined)	3	1	11	9	-2	10	.	.
CCN(CC)S(=O)(=O)c1ccc(Nc2nc3ccccc3n3nnnc23)cc1	-16	26*	-7	10	-20	-35	13	.
CC(=O)Nc1ccc(NC2=C/C(=N/S(=O)(=O)c3cccs3)c3ccccc3C2=O)cc1	8	41*	19	22	-2	87*	40*	86*
Cc1ccc(SC2=C(Sc3ccc(C)cc3)C(=O)c3ccccc3C2=O)cc1	18	22*	18	8	0	71*	11	24
Cc1ccc(NC(=S)NCc2cccn2C)cc1	-2	1	17	-8	-3	-4	.	.
CCCn1nc([N+](=O)[O-])c(C(C#N)c2nc3ccccc3s2)c(Cl)c1=O (centres undefined)	17	31*	20	36*	-1	66*	31*	44*	Fam108b inh=0
CC(=O)C1C(c2ccc([N+](=O)[O-])cc2)c2c(noc2C)CC1(C)O (centres undefined)	7	2	20	2	-1	5	.	.
N#CCCN(C(=O)COC(=O)CCc1nc2ccccc2c(=O)[nH]1)c1ccc(F)cc1	4	.	-2	-1	1	.	.	.
Oc1ccc(N=Cc2ccc(OCc3ccccc3)cc2)cc1	11	20*	24	27*	3	86*	0	7
COc1cc(C2Nc3cccc4cccc(c34)N2)cc(OC)c1OC(C)=O	3	34*	21	23	-3	49*	1	4
O=C(NCCc1ccc(Cl)cc1)C1CCCN1C(=O)Nc1ccccc1 (centres undefined)	3	31*	-3	4	0	3	3	.
